Growth inhibition data for 10 molecules are collected here from PubChem BioAssay AID504594 (Broad Institute, 2011).

Molecules are shown by their SMILES. The whole screen tested about 2,000 compounds, of which fewer than 10 were called active.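 Rule for the calls: active = growth inhibition of at least 75% in every replicate, which also brings the mean inhibition to 75% or more; inconclusive = mean inhibition 75% or more but some replicate under 75%; inactive = the rest.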 A selection follows.

This assay is described as follows: reduced viability of yeast carrying PfHsp90 – S. cerevisiae, BacTiter-Glo luminescence, antimalarial PfHsp90 inhibitor project, primary screen (AID 504594).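 Note: 0% = DMSO neutral control wells and 100% = 20 µM radicicol control wells; higher value means stronger growth inhibition because the sign is flipped.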 The following applies: S. cerevisiae expressing PfHsp90, BacTiter-Glo growth, 48 h; at 9.4 µM; stronger effect = higher value.
Take `Clc1ccc(CSC(Cn2ccnc2)c2ccc(Cl)cc2Cl)cc1` (stereo not given): the growth inhibition is 95% (active).

For `O=C1NC(=O)C2(Cc3ccccc3N3CCCC32)C(=O)N1c1ccc(Cl)cc1` (stereo not given), the growth inhibition is -0.293% (inactive).

As to `C[N+]1(C)CCN(c2ccccc2)CC1`, the growth inhibition was 4.14% (inactive).

Turning to `O=S(=O)(c1ccc(F)cc1)N1CCCCC1c1cccnc1` (stereo not given), the growth inhibition is -1.69% (inactive).

On to `Cn1c(O)c(C=NCCc2c[nH]c3ccccc23)c(=O)n(C)c1=O`, for which the growth inhibition is -4.75% (inactive).

Take `c1ccc(Cn2ccnc2)cc1`: the growth inhibition was -14.6% (inactive).

`CC(C)(C)C(O)C(Oc1ccc(Cl)cc1)n1cncn1` (stereo not given): the growth inhibition is 96.5% (active).

For `CCOc1ccc(N2C(=O)NC(=O)/C(=C\c3cc(OC)c(OC)cc3[N+](=O)[O-])C2=O)cc1`, the growth inhibition is -0.939% (inactive).

As for `CN1CCN(C(=O)OC2c3nccnc3C(=O)N2c2ccc(Cl)cn2)CC1` (stereo not given), the growth inhibition is 6.28% (inactive).

Regarding `COc1cc2c3cc1Oc1cc(ccc1O)C[C@@H]1c4c(cc(OC)c(O)c4Oc4ccc(cc4)C[C@H]3N(C)CC2)CCN1C`, the growth inhibition is -1.85% (inactive).
